Cycloheximide cs = counter-screen hit for Shiga toxin inhibitors, cycloheximide; cell reporter, cycloheximide protein synthesis inhibition counterscreen; 300,000 tested, 12% active; max response, %; AID 2314; in the data active = max response mostly above about 13%, no sharp cut-off; inactive = mostly below about 14%; also: read at 38.3 µM for the half of the compounds with a filed dose; 0% is about no effect
SARS PLpro yeast = blocks SARS-CoV papain-like protease in a yeast assay; S. cerevisiae expressing SARS-CoV PLpro, growth rescue; Potency, µM (titrated, usually from 32.9 µM), for inactives: at the top dose activity, positive = growth rescue, hits mostly activators; 330,000 tested, 0.19% active; also: potency is read from the fitted curve at half-maximal effect; 0% is about no effect; nearly all actives have a fitted effect of over 55% in size
Shiga inhibitor = inhibitors of Shiga toxin in Vero cells | AID 2315 | inhibition, % at 38.7 µM | Vero cells, Shiga toxin protein synthesis inhibition reporter | 290,000 tested, 9.2% active; in the data active = inhibition mostly above about 28%, no sharp cut-off; inactive = mostly below about 43%; also: 0% is about no effect
NS1 function inh = influenza NS1 inhibition; Potency, µM (top dose mostly 46.1 µM), for inactives: top-dose activity, positive = more growth; 270,000 tested, 0.4% active; also: potency is read from the fitted curve at half-maximal effect; actives are rising curves; nearly all actives have a fitted effect of over 50% in size
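Read-out: OD600 growth recovery of NS1-expressing budding yeast. Cells grown overnight at 30C in -URA glucose medium, washed, resuspended and diluted 1:100 in 2% galactose assay medium, pH 6.0. Same strain lacking NS1 served as positive control.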
Flu NS1 inh = validation of influenza NS1 protein function inhibitors. shares compounds with NS1 function inh. influenza NS1 function cell assay, 15-point titration. activity change, negative = inhibition, % at 32.9 µM. 1,400 tested, under 10 active; also: 0% is about no effect
PR8 titer = influenza virus titer reduction, NS1 project; shares compounds with NS1 function inh; MDCK infected influenza A/PR/8/34, virus titer TCID50; active compounds read low; virus titer (log TCID50), log10 TCID50 at 5 µM; 95 tested, 30% active; call rule not given here
* = called active by the depositor; ? = inconclusive; . = no result shown. Rows were chosen to be rich in hits. Some 12% of all compounds tested hit in one or more screens of this group. Unless noted, calls follow the shape of the full dose curve.

SMILES	Cycloheximide cs	SARS PLpro yeast	Shiga inhibitor	NS1 function inh	Flu NS1 inh	others
C[C@@H](C(=O)Nc1ccc2ccccc2c1)[C@H]1C[C@]1(C)[C@H](NS(=O)(=O)c1ccccc1)c1ccccc1	-3	-15%	11	11µM*	6
CCc1ccc(/C=C2\CN(CC)Cc3c2nc2ccccc2c3C(=O)O)cc1	1	1%	21	3.5µM*	-15
O=C(CSc1ccc(F)cc1)Nc1ccc2c(c1)C(=O)NC2=O	16	5%	15	1.6µM*	-9
Fc1ccccc1N1CCN(C2CCN(Cc3c[nH]c4ccccc34)CC2)CC1	24	9%	16	25µM*	-16
Cc1ccc(-c2csc(NC(=O)CCCc3cccs3)n2)cc1	-1	1%	2	13%	.
O=C(Cn1cc2c(n1)CCCC2)NCCCN1CCN(C2CCCCC2)CC1	-1	3%	11	8.9µM*	8
Cc1ccc2oc(=O)c(/C=C(\O)C(C)(C)C)nc2c1	10	-5%	28	.	.
Cc1ccc(C(O)Cn2cc([N+](=O)[O-])nc2C)cc1 (centres undefined)	-2	0%	-2	?	8
O=C(c1ccc(Cl)c(S(=O)(=O)N2CCOCC2)c1)N1CCc2ccccc2C1	.	-4%	.	.	.
CC(C)c1nc(SCc2c(F)cccc2Cl)c2c(=O)n(C)c(=O)n(C)c2n1	-1	2%	-4	-59%	.
Cc1ccc(N(CC(=O)Nc2cccc(C)c2)S(=O)(=O)c2cccc3nonc23)cc1	9	-6%	23	7.1µM*	-14	PR8 titer=8.3
O=c1c(Cl)c(N2CCC3(CC2)OCCO3)cnn1C12CC3CC(CC(C3)C1)C2	-4	0%	4	-4%	.
COC(=O)C(NC(=O)c1ccc(F)cc1)(Nc1ncc(S(=O)(=O)c2ccc([N+](=O)[O-])cc2)s1)C(F)(F)F (centres undefined)	1	-1%	-15	7.9µM*	14
NC(=O)c1ccsc1NC(=O)CSc1nnc(NC2CC2)s1	.	0%	.	.	.
COc1cc(C2C(C#N)=C(N)Oc3c2ccc2ccccc32)ccc1OCC(=O)Nc1cccc(C)c1 (centres undefined)	4	12%	22	11µM*	5	PR8 titer=8.3
Cc1ccc2c(C)nc(Nc3nc(CSc4nnnn4-c4ccccc4)cc(=O)[nH]3)nc2c1	4	2%	-10	14µM*	-25
O=C(O)c1cccc(Cn2c(Cl)c(/C=N/NC(=O)c3ccccc3Cl)sc2=O)c1	6	4%	-2	0.79µM*	7
CCOC(=O)/C=C/c1cc(F)c(S(=O)(=O)N2CCN(S(=O)(=O)c3ccc4c(c3)OCCO4)CC2)cc1F	-4	.	21	.	.
CC(=O)c1ccc(OCCCC(=O)OCC(=O)N2CCN(c3ccccc3)CC2)cc1	-2	-3%	-7	-11%	.
COc1ccc(Cl)cc1NC(=O)C/C(C)=N/NC(=O)c1ccccc1Cl	12	-1%	.	6%	.
COc1ccc(C2CC(c3ccccc3)=NN2C(=O)COC(=O)c2cc(S(=O)(=O)N3CCOCC3)ccc2Cl)cc1 (centres undefined)	2	-13%	14	10µM*	2
Cn1nc(C(=O)NCc2cccs2)c2ccccc2c1=O	0	14%	-5	-5%	.
COc1ccc(CNC(=O)c2cc(-c3ccco3)on2)cc1	9	2%	11	-15%	.
CC(C)C[C@H]1CNC(=O)C(=O)N1C[C@H](C)NC(=O)Cc1ccccc1	-2	-3%	-2	0%	.
Cc1ccc(-n2cc(CN(C)CCc3cn[nH]c3)c(-c3cccc(C)c3)n2)cc1	1	1%	8	1%	.
SMILES	Cycloheximide cs	SARS PLpro yeast	Shiga inhibitor	NS1 function inh	Flu NS1 inh	others
CCn1c(SCC(=O)N2CCN(c3ccccc3)CC2)nnc1-c1ccoc1C	-4	3%	2	3%	.
O=C(N/N=C/c1cccnc1)/C(=C\c1cccs1)NC(=O)c1ccccc1	-3	-4%	-10	6%	.
Cc1ccc(-c2csc(N3CCC(NS(=O)(=O)c4ccc5c(c4)OCCO5)CC3)n2)cc1	-1	-5%	-3	?	-1	PR8 titer=7.7
Fc1ccc(Cn2nnnc2CN2CCC(n3nnc4cc(C(F)(F)F)ccc43)CC2)cc1	1	1%	-8	5µM*	?
Cc1ccc2c(c1)C(=O)C(=O)N2CC(=O)Nc1ccccc1NC(=O)c1ccccn1	1	2%	-4	12%	.
COc1ccccc1-n1c(SCC(=O)Nc2cccc(C(=O)O)c2)nnc1-c1ccccc1C	-4	17%	-7	13µM*	30
CC1(C)Cc2c(sc3ncnc(NNC(=S)NCc4ccccc4)c23)CO1	-4	1%	7	11µM*	-8

High-throughput results deposited in PubChem by National Center for Advancing Translational Sciences (NCATS).
